Experimental data: PubChem BioAssay AID1159580 (chemical genetic matrix, 2015)
Where “and” joins values, the source holds several entries; their conditions need not be identical. Equal values may be shown once. About 2,000 (36%) of roughly 5,500 compounds were called active. Inconclusive results (about 18%) are left out. No stated cut-off is given here; in the data, active means normalized growth mostly below about 0.91 (no sharp cut-off); inconclusive means no clear call, values can overlap the other calls; inactive means mostly above about 0.92. This is one part of the list.

Experiment: chemical genetic growth profiling, strain panel (AID 1159580);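 further: tested at 20 µM; growth read once vehicle control cultures reached saturation at 30 °C; 1 = growth at the plate median or of vehicle wells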
Conditions: S. cerevisiae deletion strains, growth OD

Measured: normalized growth

c1ccc(N=Nc2ccccc2)cc1
inactive: locus YAL021C, strain ccr4, stronger effect = lower value 1.02 | locus YAL026C, strain drs2, stronger effect = lower value 0.998 | locus YAL030W, strain snc1, stronger effect = lower value 0.985 | locus YBL061C, strain skt5, stronger effect = lower value 0.991 | locus YBR009C, strain hhf1, stronger effect = lower value 0.985 | locus YBR021W, strain FUR4, stronger effect = lower value 1.01 | locus YBR023C, strain chs3, stronger effect = lower value 0.99 | locus YBR171W, strain sec66, stronger effect = lower value 0.975 | locus YBR229C, strain ROT2, stronger effect = lower value 1 | locus YBR231C, strain swc5, stronger effect = lower value 0.984 | locus YBR279W, strain paf1, stronger effect = lower value 0.985 | locus YCL011C, strain gbp2, stronger effect = lower value 0.992 | locus YCL016C, strain dcc1, stronger effect = lower value 0.982 | locus YCL029C, strain bik1, stronger effect = lower value 1.03 | locus YCL061C, strain MRC1, stronger effect = lower value 0.993 | locus YCL069W, strain vba3, stronger effect = lower value 0.988 | locus YCR088W, strain abp1, stronger effect = lower value 0.991 | locus YDL005C, strain med2, stronger effect = lower value 0.977 | locus YDL035C, strain GPR1, stronger effect = lower value 0.981 | locus YDL040C, strain nat1, stronger effect = lower value 0.985 | locus YDL074C, strain BRE1, stronger effect = lower value 0.942 | locus YDL101C, strain DUN1, stronger effect = lower value 0.979 | locus YDL134C, strain PPH21, stronger effect = lower value 0.968 | locus YDL185W, strain tfp1, stronger effect = lower value 1.01 | locus YDL192W, strain arf1, stronger effect = lower value 1.03 | locus YDR001C, strain nth1, stronger effect = lower value 0.987 | locus YDR069C, strain doa4, stronger effect = lower value 0.995 | locus YDR101C, strain arx1, stronger effect = lower value 1.02 | locus YDR137W, strain rgp1, stronger effect = lower value 0.911 | locus YDR150W, strain NUM1, stronger effect = lower value 1 | locus YDR159W, strain sac3, stronger effect = lower value 1.01 | locus YDR162C, strain NBP2, stronger effect = lower value 1.01 | locus YDR195W, strain ref2 0.994 | locus YDR297W, strain sur2, stronger effect = lower value 0.987 | locus YDR318W, strain mcm21, stronger effect = lower value 1.02 | locus YDR334W, strain swr1, stronger effect = lower value 0.989 | locus YDR335W, strain msn5, stronger effect = lower value 0.972 | locus YDR388W, stronger effect = lower value 1.03 | locus YDR392W, strain spt3, stronger effect = lower value 0.992 | locus YDR502C, strain sam2, stronger effect = lower value 1.02 | locus YEL003W, strain gim4, stronger effect = lower value 0.996 | locus YEL037C, strain rad23, stronger effect = lower value 0.988 | locus YEL061C, strain CIN8 (second series), stronger effect = lower value 0.976 | locus YEL061C, strain CIN8, stronger effect = lower value 1 | locus YER015W, strain faa2, stronger effect = lower value 0.996 | locus YER016W, strain bim1, stronger effect = lower value 0.992 | locus YER110C, stronger effect = lower value 1.03 | locus YER111C, strain swi4, stronger effect = lower value 0.987 | locus YER155C, strain BEM2 (second series), stronger effect = lower value 0.906 | locus YER155C, strain BEM2, stronger effect = lower value 1.01 | locus YER167W, strain BCK2, stronger effect = lower value 0.998 | locus YFR010W, strain ubp6, stronger effect = lower value 0.99 | locus YGL078C, strain dbp3, stronger effect = lower value 1.02 | locus YGL086W, strain mad1, stronger effect = lower value 1.01 | locus YGL167C, strain pmr1, stronger effect = lower value 0.992 | locus YGL173C, strain kem1, stronger effect = lower value 0.993 | locus YGL227W, strain vid30, stronger effect = lower value 0.992 | locus YGL240W, strain doc1, stronger effect = lower value 0.975 | locus YGL248W, strain PDE1, stronger effect = lower value 0.982 | locus YGL253W, strain hxk2, stronger effect = lower value 0.996 | locus YGR078C, strain PAC10, stronger effect = lower value 0.939 | locus YGR135W, strain pre9, stronger effect = lower value 1.02 | locus YGR229C, strain SMI1, stronger effect = lower value 0.966 | locus YGR252W, strain gcn5, stronger effect = lower value 0.999 | locus YHR013C, strain ard1, stronger effect = lower value 1.07 | locus YHR027C, strain rpn1, stronger effect = lower value 0.987 | locus YHR030C, strain SLT2, stronger effect = lower value 1.01 and 0.972 | locus YHR079C, strain IRE1 (second series), stronger effect = lower value 1.02 | locus YHR079C, strain IRE1, stronger effect = lower value 0.967 | locus YHR094C, strain hxt1, stronger effect = lower value 1.03 | locus YHR129C, strain ARP1, stronger effect = lower value 1 | locus YHR142W, strain chs7, stronger effect = lower value 1.01 | locus YHR200W, strain rpn10, stronger effect = lower value 1.03 | locus YIL066C, strain RNR3, stronger effect = lower value 0.986 | locus YIL073C, strain SPO22, stronger effect = lower value 1.08 | locus YIL125W, strain kgd1, stronger effect = lower value 1.01 | locus YIR030C, strain dcg1, stronger effect = lower value 1.04 | locus YJL092W, strain hpr5, stronger effect = lower value 0.976 | locus YJL095W, strain BCK1 (second series), stronger effect = lower value 0.979 | locus YJL095W, strain BCK1, stronger effect = lower value 0.983 and 0.961 | locus YJL115W, strain asf1, stronger effect = lower value 0.989 | locus YJL129C, strain trk1, stronger effect = lower value 0.969 | locus YJL134W, strain LCB3, stronger effect = lower value 1.01 | locus YJL154C, strain vps35, stronger effect = lower value 0.984 | locus YJL164C, strain tpk1, stronger effect = lower value 0.996 | locus YJL166W, strain qcr8, stronger effect = lower value 0.976 | locus YJL168C, strain set2, stronger effect = lower value 1.02 | locus YJL187C, strain SWE1 (second series), stronger effect = lower value 0.971 | locus YJR043C, strain POL32, stronger effect = lower value 0.996
